Screening data from PubChem BioAssay.
Shiga toxin inh: inhibitors of Shiga toxin in Vero cells. Vero cells, Shiga toxin protein synthesis inhibition reporter. inhibition, % at 38.7 µM. 290,000 compounds, 9.2% hits; in the data active = inhibition mostly above about 28%, no sharp cut-off; inactive = mostly below about 43%; also: 0% is about no effect
HCMV inh: human cytomegalovirus inhibition; HFF cells, HCMV-luciferase reporter, 72 h; stronger effect = lower value; activity change, negative = inhibition, % at 57.5 µM; 410,000 compounds, 4.5% hits; AID 1259415; in the data active = activity change below about -60%; inconclusive = no clear call, values can overlap the other calls; inactive = above about -39%; also: % is scaled to controls: 0 for no effect and ±100 for the full control effect
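Cell-based, HFFs, 1000 cells/well, 16 h 37C; cpds in DMSO + HCMV-luc, MOI 1 PFU/cell; 72 h 37C; OneGlo luminescence after 5 min RT; norm. to buffer vs Salinomycin 10uM.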
CHX counter: counter-screen for Shiga toxin inhibitors: cycloheximide protein synthesis inhibition | 300,000 compounds, 12% hits | cell reporter, cycloheximide protein synthesis inhibition counterscreen | max response, %; in the data active = max response mostly above about 13%, no sharp cut-off; inactive = mostly below about 14%; also: read at 38.3 µM for the half of the compounds with a filed dose; 0% is about no effect
HCV inh: inhibitors of hepatitis C virus infection; Huh7.5.1 HCVcc-Cre infection, luciferase reporter, 44 h; Potency, µM (doses to about 41.8 µM), inactives show at the top dose activity change, negative = inhibition, most hits filed as inhibitors; 340,000 compounds, 3.4% hits; AID 651820; also: potency is read from the fitted curve at half-maximal effect; % is scaled to controls: 0 for no effect and ±100 for the full control effect
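Cells seeded at 1,000/well and cultured 4 h, then compounds added followed by HCVcc-Cre virus (~0.5 moi). After 44 h further culture, luciferase substrate was added, plates held 15 min at room temperature, and luminescence read for 15 sec.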
Pf growth 96h: P. falciparum growth inhibition at 96 hours; 320,000 compounds, 6.9% hits; AID 504834; Potency, µM (titrated, usually from 28.7 µM), inactives show at the highest dose activity change, negative = inhibition, actives largely listed as inhibitors; P. falciparum luciferase reporter growth, 96 h; also: potency is read from the fitted curve at half-maximal effect; % is scaled to controls: 0 for no effect and ±100 for the full control effect
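Erythrocytes infected with luciferase-expressing P. falciparum were dispensed at 2% hematocrit and 0.05% parasitemia (final), then incubated with compounds 96 hours at 37 C in 5% CO2. Luminescence after detection reagent addition reported growth.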
Pf growth 48h: P. falciparum growth inhibition at 48 hours (one generation); P. falciparum luciferase growth in erythrocytes, 48 h; Potency, µM (doses to about 28.7 µM), for the others: at the top dose activity change, negative = inhibition, most hits filed as inhibitors; 310,000 compounds, 5.9% hits; AID 504832; also: potency is read from the fitted curve at half-maximal effect; % is scaled to controls: 0 for no effect and ±100 for the full control effect
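Cell-based growth assay: transgenic P. falciparum expressing firefly luciferase, cultured in red cells within RPMI 1640 containing 0.5% w/v Albumax, 24 mM bicarbonate and gentamycin. A drop in luciferase activity indicates inhibition.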
* hit, by the source's call; i = inactive; u = inconclusive; x = no result given; + = active, no number; [ ] = remark or other dose. Shown are actives, neighbours in structure and some others; about 21% of the full set was active somewhere. Unless noted, calls follow the shape of the dose curve; as a rule, active = well fitted inhibition curve with a large enough effect; inconclusive = small, poorly fitted or top-dose-only effect, or another doubt; inactive = no such curve, though single readings can be large or run the other way.

SMILES | Shiga toxin inh | HCMV inh | CHX counter | HCV inh | Pf growth 96h | Pf growth 48h
CN(C)c1ccc(CNc2nc3ccccc3n2C)cc1 | x | 147.1 | x | x | x | x
COCc1cc(CN2CCN(CCc3ccccc3)C(CCO)C2)ccc1OC (stereo not given) | 0.6 | 92.9 | -0.7 | 0.0% | -26.1% | -20.4%
O=[N+]([O-])c1cc(Cl)ccc1Sc1ccccn1 | -1.8 | 24.7 | -3.0 | 3.8% | 33.8% | 41.3%
Cc1csc(SCC(=O)Nc2nncs2)n1 | 13.1 | 78.0 | -3.6 | 26.8% | 25.2% | 14.8%
COc1ccc(C2=NN(c3nc4ccccc4s3)C(=O)/C2=C\N(C)C)cc1 | 37.4 | 8.7 | -0.9 | -4.2% | 49.3% | 2.9%
O=C(CCNc1ccc(F)c(Cl)c1)c1ccco1 | 6.7 | -28.7 | 10.4 | u | u | -2.8%
O=C(COc1ccccc1)Nc1ccc2nc(SCCOc3ccccc3)sc2c1 | x | -31.5 | x | x | x | x
Cc1cc(NC(=O)NC(=O)c2ccccc2NC(=O)C(C)N)ccc1Oc1ncc(Br)cn1 (stereo not given) | x | -82.8* | x | -22.7% | x | x
Cc1cc(C)c(C(=O)N(CCN(C)C)CC2CCCN(Cc3ccccc3F)C2)o1 (stereo not given) | -5.0 | -15.1 | -4.2 | -0.5% | u | 11.7µM*
COCc1cc(C)nc(SCC(=O)NCc2ccco2)c1C#N | -9.6 | -13.1 | 1.2 | -3.3% | 9.28µM* | 2.7%
Cc1nc2ncnn2c(C)c1CCC(=O)Oc1ccccc1 | -26.9 | -60.3* | -4.4 | 18.6% | x | 3.5%
Cc1ccnc(NC(=S)NC(=O)c2cccs2)c1 | 159.7* | -14.4 | 77.7* | -6.1% | u | 185.4%
CCOC(=O)c1cc(-c2ccc(F)cc2)n(CCC(=O)Nc2nc3ccc(OC)cc3s2)c1C | x | 0.0 | x | x | x | x
O=C(NCc1ccccc1)c1ccc2c(c1)N(Cc1ccc(F)cc1)CCS2 | x | -22.3 | x | x | x | x
CC(C)(O)C#Cc1ccc(C(=O)N2CCN(c3ccc([N+](=O)[O-])cc3)CC2)cc1 | -7.8 | -85.1* | -2.9 | u | u | -9.3%
N#Cc1nc(COc2ccccc2Cl)oc1NCc1cccnc1 | 38.1* | -16.3 | 13.5 | 15.2% | -12.8% | -7.5%
Cc1ccc(C(=O)Oc2cccc(-n3cnnn3)c2)cc1 | 57.2* | 57.1 | 40.0* | 3.5% | -29.2% | 261.5%
O=C1CSC(=S)N1 | -7.7 | -2.5 | -0.5 | -15.1% | 86.5% | u
CN1C(=O)N(C)C(=O)C2(Cc3c(nc4ccccn4c3=O)N3CCC(Cc4ccccc4)CC32)C1=O (stereo not given) | -7.6 | x | -6.9 | x | -15.0% | u
COc1ccccc1-n1c(O)c(/C=N/NC(=S)Nc2ccccc2)c(=O)[nH]c1=S | 31.8 | 10.8 | 21.6* | 28.6% | 11.1% | 47.7%
CCOC(=O)c1c(C)[nH]c(NC(=O)NNC(=O)c2ccccc2Cl)c1C | x | -27.3 | x | 11.2µM* | 23.7% | -10.6%
O=C(O)c1ccc(NC(=O)c2cn(-c3ccccc3)nc2-c2ccccc2)cc1 | 55.6* | 22.6 | 21.1* | 11.6% | -5.3% | 24.9%
Nc1nc2ccc(S(=O)(=O)c3ccc4nc(N)sc4c3)cc2s1 | -5.3 | -1.1 | -2.7 | 1.4% | -1.7% | -12.0%
COc1cc(S(=O)(=O)n2ccnc2C(C)C)ccc1Br | x | 3.3 | x | x | x | x
N#Cc1c(-c2ccccc2Cl)noc1/C=C/Nc1ccc(C(=O)O)cc1 | 35.4 | 1.0 | 16.8 | -5.3% | 71.0% | 72.3%
SMILES | Shiga toxin inh | HCMV inh | CHX counter | HCV inh | Pf growth 96h | Pf growth 48h
O=C1c2cc(F)ccc2-n2c1nc1ccccc1c2=O | 18.5 | -82.7* | 3.8 | 2.51µM* | 0.0294µM* | 0.0329µM*
COc1cc(OC)cc(C(=O)Nc2ccc(-n3cnnn3)c(C)c2)c1 | 29.6* | -3.9 | 22.0* | 7.08µM* | -11.4%[5.75 µM] | 106.2%
CNC(=O)c1ccc(NC(=O)C2CCN(c3ncnc4sc(C)c(C)c34)CC2)cc1 | -2.2 | u | -1.4 | -21.4% | u | u
Cc1cc(C)cc(C(=O)N2CCN(c3ccccn3)CC2)c1 | -5.8 | -7.3 | 0.8 | 19.0% | 11.7µM* | 6.3%
Cc1ccccc1NC(=O)/C(C#N)=C\c1ccsc1 | 55.5 | u | 27.6* | u | 24.4% | -5.2%
O=C(c1c[nH]c(C(=O)C(Cl)(Cl)Cl)c1)c1ccccc1Br | -1.7 | -12.4 | -1.8 | -4.0% | u | 13.1µM*
CCOc1cc(C(=O)NCc2ccco2)cc(OCC)c1OCC | -2.8 | -26.2 | -0.7 | u | u | -10.0%
Cc1cc(C)nc(SCC(=O)Nc2ncc(Cc3cccc(Cl)c3Cl)s2)n1 | -5.1 | 12.4 | -1.6 | u | 21.7% | -18.6%
COCCNC(=O)c1ccc(NS(=O)(=O)c2ccc3[nH]c(=O)[nH]c3c2)cc1 | -11.6 | 11.9 | -1.0 | 0.2% | u | 20.5%
CC1(C(=O)Nc2cccc(C#N)c2)CCN1C(=O)Cc1ccc(-c2ccccc2)cc1 (stereo not given) | x | -61.3* | x | x | x | x
C#CCSc1nnc(-c2ccc(O)cc2)o1 | 62.1* | -17.6 | 52.9* | 7.7% | -23.1% | i
CCCCN(CCCC)S(=O)(=O)c1ccc(NC(=O)c2c(-c3ccccc3)noc2C)cc1 | x | 25.8 | x | x | x | x
CCN(CC)S(=O)(=O)c1ccc2c(c1)c(=O)c(C(=O)N1CCN(c3ccc(OC)cc3)CC1)cn2C | x | -2.0 | x | x | x | x
Cc1oc2ncn(C)c(=O)c2c1C(=O)N1CCN(c2ccccc2F)CC1 | x | 11.5 | x | x | x | x
CCn1c(CN2CCCCC2)nc2cc(NC(=O)COc3ccc([N+](=O)[O-])cc3)ccc21 | x | -22.8 | x | x | x | x
O=C(CCc1ccccc1)N1CCN(c2ccc(F)cc2)CC1 | -14.4 | 7.8 | -0.5 | 3.6% | -0.4% | -5.1%
Cc1ccc(C(=O)c2cn(CC(=O)NC3CCCCC3)c3nc(C)ccc3c2=O)cc1 | x | 6.5 | x | x | x | x
O=C(Nc1ccc(CN2CCCCC2)cc1)c1ccc2c(c1)OCO2 | 33.7* | -6.9 | 20.4* | -2.1% | x | 4.7%
COc1ccccc1Cn1c(C)c(C(=O)NCc2cccc(C)c2)sc1=O | x | -60.8* | x | x | x | x
O=C(Cc1ccccc1)Nc1ccc(NC(=O)c2ccco2)cc1 | 51.2* | -25.3 | 18.0* | -10.3% | 14.8% | 30.2%
N#Cc1c(SCC(=O)Nc2ccc(Cl)cc2Cl)sc2c(O)cc(=O)[nH]c12 | 14.3 | -29.7 | -3.3 | u | 5.8% | 2.94µM*
Cc1cccc(CCNC(=O)C2CCC(CNc3c(N4CCCC4)c(=O)c3=O)CC2)c1 (stereo not given) | -11.0 | -12.2 | -5.9 | -2.1% | 9.28µM* | x
Cc1c(C(=O)c2ccccc2)c2ccccc2n1C | -11.9 | -17.1 | -5.5 | -24.7% | 0.5% | -2.5%
c1nc(Nc2ccc(N3CCOCC3)cc2)c2ccsc2n1 | 69.3* | 0.0 | 50.4* | -27.3% | 133.7% | 87.6%
